Source: PubChem BioAssay AID493192 (National Center for Advancing Translational Sciences (NCATS), 2011)
Inconclusive results are not listed. A number with no mark means an inactive call. Active and inactive are the calls of the source. Calls follow the shape of the dose curve; as a rule, active = well fitted activation curve with a large enough effect; inconclusive = small, poorly fitted or top-dose-only effect; inactive = no such curve, though single readings can be large or run the other way.

Experiment: qHTS Assay for Identifying a Potential Treatment of Ataxia-Telangiectasia: Hit Validation;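 also: phospho-KAP1 level by AlphaLISA as a proxy for ATM-like kinase activity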; as to activity change, positive = activation: 0% is about no effect
Conditions: Ataxia-telangiectasia cell-based hit validation qHTS, in ATM-null A-T patient fibroblasts; series mostly up to 76.9 µM; activity change, positive = activation: at the top concentration
Method in brief: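 hTERT-immortalized A-T patient fibroblasts (F2112) were dosed at up to 76.7 uM final for 60 min at 37C. After a further 30 min incubation, cells were lysed, and phospho-KAP1 was detected by AlphaLISA after 6 hr at 25C.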
Potency is read from the fitted curve at half-maximal effect.

| Structure (SMILES) | Potency | activity change, positive = activation [%] |
| --- | --- | --- |
| CSc1nc2ccccc2nc1N(C)S(=O)(=O)c1ccc(C)cc1 | 58.2 µM (active) |  |
| COc1ccc(C(CNC(=O)C(Cc2ccccc2)NC(N)=O)N(C)C)cc1 (configuration not stated) |  | 14.7 |
| CN(C)c1cc(Nc2ccc(O)cc2)c([N+](=O)[O-])c2nonc12 |  | 8.03 |
| O=C(CSc1ccccn1)N/N=C/C=C/c1ccccc1 |  | 0.699 |
| O=C(O)c1ccc(C2Nc3ccccc3C(=O)N2Cc2ccccc2)cc1 (configuration not stated) |  | -4.55 |
| Cc1ccccc1S(=O)(=O)Oc1ccc2ccc(O)cc2c1 |  | -4.17 |
| CCC(=O)Nc1ccc(S(=O)(=O)c2ccc(NC(=O)CC)cc2)cc1 |  | -2.41 |
| CCCN1C2CCCC1CC(NC(=S)Nc1cccc(C)c1C)C2 (configuration not stated) |  | 10.4 |
| COc1cccc(CN(C)CC(=O)NCc2ccc(F)cc2)c1OC |  | 5.21 |
| CCC[C@H]1CCCC/C=C\CCCC(=O)OCCN1C(=O)OC(C)(C)C |  | -8.68 |
| COc1ccccc1NC(=O)C1CCCN(S(=O)(=O)c2ccc(-n3cnnn3)cc2)C1 (configuration not stated) |  | 1.75 |
| COc1ccc(-c2cc(C(F)(F)F)c(C#N)c(SCC(=O)O)n2)cc1OC |  | -6.83 |
| C=CCSc1nc2ccccc2n1C(=O)/C=C/c1cc(OC)c(OC)c(OC)c1 | 26 µM (active) |  |
| CNC(=O)c1ccc(-c2sc3nc(N4CCOCC4)c4c(c3c2N)CC(C)(C)OC4)o1 | 29.2 µM (active) |  |
| Cc1ccc(NC(=O)CSc2nnc([C@H](C)NC(=O)OC(C)(C)C)o2)c(C)c1 | 26 µM (active) |  |
| CCOC(=O)CN(C(=O)CSc1nnc(COc2ccc(OC)cc2)n1CC)c1ccccc1 |  | 4.51 |
| S=c1[nH]nc(Cn2c(-c3ccccn3)nc3ccccc32)n1-c1ccc2c(c1)OCCO2 |  | 3.21 |
